Measured values from PubChem BioAssay (Tox21).
Inconclusive results are not listed. Activity calls are given as the source filed them. Unless noted, the call rests on the fitted dose curve; in most records, active means well fitted curve in the direction sought with a large enough effect in the repeat runs; inconclusive means weak or mixed curves; inactive means no such curve, though single readings can be large; an effect the other way counts as inactive or inconclusive.

Key:
[1] = qHTS assay to identify small molecule agonists of the peroxisome proliferator-activated receptor delta (PPARd) signaling pathway - cell viability counter screen (AID 743211); further: nearly all actives have a fitted effect of over 55% in size
In short: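 PPARd-bla HEK293H cells (3000/well) were pre-incubated 5 h at 37 C, then exposed to compound for 17 h at 37 C. After 2 h with LiveBLAzer substrate, CellTiter-Glo was added to the same wells; luminescence read after 30 min at room temperature.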

[2] = biological target: Peroxisome proliferator-activated receptor delta (Homo sapiens) (UniProt Q03181); experiment: qHTS assay to identify small molecule agonists of the peroxisome proliferator-activated receptor delta (PPARd) signaling pathway (AID 743212; calls by dose curve)
In short: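 GeneBLAzer PPARd UAS-bla HEK293H cells (beta-lactamase reporter under UAS control), plated and rested 5 h at 37 C, then exposed to compounds in DMSO at 37 C; LiveBLAzer B/G FRET substrate added, 2 h room temperature, fluorescence read.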

[3] = qHTS assay to identify small molecule antagonists of the peroxisome proliferator-activated receptor delta (PPARd) signaling pathway - cell viability counter screen (AID 743213); further: nearly all actives have a fitted effect of over 50% in size
In short: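 Agonist-stimulated (L165041, 300 nM final) HEK293H PPARd UAS-bla cells are exposed to compounds for 17 h at 37 C, and ATP-based luminescence (CellTiter-Glo) from the same wells reports cytotoxicity.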

[4] = biological target: Peroxisome proliferator-activated receptor delta (Homo sapiens) (UniProt Q03181); experiment: qHTS assay to identify small molecule antagonists of the peroxisome proliferator-activated receptor delta (PPARd) signaling pathway (AID 743215; active means well fitted inhibition curve with a large enough effect in the signal ratio in the repeat runs, not every such curve was filed as active; the % refers to the signal ratio; further: series mostly up to about 62 µM)
In short: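 PPARd-bla HEK293H cells (UAS-bla reporter) preincubated 5 h, then given compound plus 300 nM final L165041 agonist for 17 h at 37 C. Beta-lactamase activity read by LiveBLAzer B/G FRET substrate fluorescence after 2 h at room temperature.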

[5] = biological target: Bile acid receptor (Homo sapiens) (UniProt Q96RI1); experiment: qHTS assay to identify small molecule antagonists of the farnesoid-X-receptor (FXR) signaling pathway (AID 743217; active means well fitted inhibition curve with a large enough effect in the signal ratio in the repeat runs, not every such curve was filed as active; the % refers to the signal ratio)
In short: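 FXR-UAS-bla HEK 293T cells (beta-lactamase reporter) given compound plus chenodeoxycholic acid (50 uM final), 16 h at 37C. LiveBLAzer B/G FRET substrate added for 2 h at room temperature; fluorescence read.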

[6] = qHTS assay to identify small molecule agonists of the farnesoid-X-receptor (FXR) signaling pathway - cell viability counter screen (AID 743218); further: nearly all actives have a fitted effect of over 45% in size
In short: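 FXR-UAS-bla HEK 293T cells exposed to compounds for 16 h at 37C. Cytotoxicity read in the same wells by CellTiter-Glo luminescence after 30 min at room temperature, following the beta-lactamase FRET read.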

[7] = biological target: Bile acid receptor (Homo sapiens) (UniProt Q96RI1); experiment: qHTS assay to identify small molecule agonists of the farnesoid-X-receptor (FXR) signaling pathway (AID 743220; active means well fitted activation curve with a large enough effect in the signal ratio in the repeat runs, not every such curve was filed as active; the % refers to the signal ratio)
In short: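 Beta-lactamase reporter under UAS control in GeneBLAzer FXR HEK 293T cells (5000/well) measured with LiveBLAzer FRET substrate after 2 h at room temperature. Compound exposure lasted 16 h at 37C.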

[8] = biological target: Vitamin D3 receptor (Homo sapiens) (UniProt P11473); experiment: qHTS assay to identify small molecule antagonists of the vitamin D receptor (VDR) signaling pathway (AID 743223; active means well fitted inhibition curve with a large enough effect in the signal ratio in the repeat runs, not every such curve was filed as active; the % refers to the signal ratio)
In short: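 VDR-bla cells were treated with compound plus 3 nM final 1alpha,25-dihydroxyvitamin D3 for 16 h at 37C. Beta-lactamase reporter read by B/G FRET substrate fluorescence after 2 h at room temperature. qHTS format.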

[9] = qHTS assay to identify small molecule antagonists of the farnesoid-X-receptor (FXR) signaling pathway - cell viability counter screen (AID 743221; active means well fitted cell-killing curve with a large enough effect in the repeat runs, not every such curve was filed as active; further: nearly all actives have a fitted effect of over 50% in size)
In short: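 GeneBLAzer FXR-UAS-bla HEK 293T cells, compound plus chenodeoxycholic acid (50 uM final), 16 h at 37 C. CellTiter-Glo added to the same wells after the beta-lactamase read; luminescence read after 30 min at room temperature as viability.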

[10] = biological target: Vitamin D3 receptor (Homo sapiens) (UniProt P11473); experiment: qHTS assay to identify small molecule agonists of the vitamin D receptor (VDR) signaling pathway (AID 743222; calls by dose curve)
In short: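 VDR-bla cells plated 4 h at 37 C, then exposed to compounds for 16 h at 37 C. Beta-lactamase reporter activity measured by fluorescence after 2 h room-temperature loading with LiveBLAzer B/G FRET substrate.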

Measured: Potency

Chain of Peroxisome proliferator-activated receptor delta (Homo sapiens) (Q03181 whole entry, looked up): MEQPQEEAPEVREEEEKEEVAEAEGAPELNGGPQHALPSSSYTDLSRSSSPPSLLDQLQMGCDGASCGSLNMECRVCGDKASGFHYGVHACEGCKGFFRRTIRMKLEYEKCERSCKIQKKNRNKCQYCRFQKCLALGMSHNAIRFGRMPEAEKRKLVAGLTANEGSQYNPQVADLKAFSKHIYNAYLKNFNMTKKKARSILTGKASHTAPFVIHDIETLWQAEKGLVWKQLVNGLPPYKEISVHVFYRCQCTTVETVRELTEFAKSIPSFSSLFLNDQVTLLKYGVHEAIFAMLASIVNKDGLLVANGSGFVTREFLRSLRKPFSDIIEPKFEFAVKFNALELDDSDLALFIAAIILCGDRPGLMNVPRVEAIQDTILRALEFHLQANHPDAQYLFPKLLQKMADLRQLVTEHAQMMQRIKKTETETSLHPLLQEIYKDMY
Chain of Vitamin D3 receptor (Homo sapiens) (P11473 whole entry, looked up): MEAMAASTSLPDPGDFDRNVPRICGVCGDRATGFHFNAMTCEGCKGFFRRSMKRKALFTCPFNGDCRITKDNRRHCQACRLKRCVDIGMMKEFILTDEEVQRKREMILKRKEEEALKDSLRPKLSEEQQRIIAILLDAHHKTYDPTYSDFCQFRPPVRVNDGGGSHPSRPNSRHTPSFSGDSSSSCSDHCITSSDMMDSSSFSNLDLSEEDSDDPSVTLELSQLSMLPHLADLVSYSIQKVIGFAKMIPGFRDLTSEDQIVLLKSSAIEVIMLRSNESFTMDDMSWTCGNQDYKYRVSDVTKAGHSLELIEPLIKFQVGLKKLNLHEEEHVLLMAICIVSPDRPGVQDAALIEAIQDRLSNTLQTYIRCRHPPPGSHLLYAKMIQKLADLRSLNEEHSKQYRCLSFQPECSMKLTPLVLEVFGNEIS
Chain of Bile acid receptor (Homo sapiens) (Q96RI1 whole entry, looked up): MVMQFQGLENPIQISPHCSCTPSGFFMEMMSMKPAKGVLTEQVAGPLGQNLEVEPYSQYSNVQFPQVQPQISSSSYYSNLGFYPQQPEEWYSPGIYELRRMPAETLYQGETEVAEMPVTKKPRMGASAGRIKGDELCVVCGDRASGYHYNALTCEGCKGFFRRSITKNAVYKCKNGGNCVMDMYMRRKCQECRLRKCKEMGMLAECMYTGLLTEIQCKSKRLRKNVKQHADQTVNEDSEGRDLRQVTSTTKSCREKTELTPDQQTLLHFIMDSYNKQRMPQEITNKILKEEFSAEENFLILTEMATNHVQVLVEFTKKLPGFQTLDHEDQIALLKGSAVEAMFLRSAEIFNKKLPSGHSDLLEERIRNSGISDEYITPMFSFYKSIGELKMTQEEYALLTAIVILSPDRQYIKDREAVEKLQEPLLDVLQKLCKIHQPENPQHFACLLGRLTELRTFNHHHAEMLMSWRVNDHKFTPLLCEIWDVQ

COc1ccc(/C=C/S(=O)(=O)NC(=O)c2ccc(C)cc2Cl)cc1
inactive: [1] | [2] | [3] | [4] | [5] | [6] | [7] | [8]

COC(=O)c1cc(Cl)ccc1[N+](=O)[O-]
inactive: [1] | [2] | [3] | [4] | [6] | [9] | [10]

O=C(c1ccc(Cl)cc1)c1ccc(Cl)cc1
inactive: [1] | [2] | [3] | [4] | [6] | [9] | [10]

CCCCCCCCC(=O)OCC(C)OC(=O)CCCCCCCC (configuration not stated)
inactive: [1] | [2] | [3] | [4] | [6] | [9] | [10] | [8]

O=C(Cl)c1ccc(F)c(Cl)c1
inactive: [1] | [2] | [3] | [4] | [6] | [9] | [10] | [8]

C=C(C)C(=O)OCCCCCCCCCCOC(=O)C(=C)C
inactive: [1] | [2] | [3] | [4] | [5] | [6] | [7] | [9] | [10] | [8]

CCCCOC(=O)C(C)Oc1ccc(Oc2ccc(C(F)(F)F)cn2)cc1 (configuration not stated)
inactive: [1] | [2] | [3] | [4] | [5] | [6] | [7] | [9]

CCC(C)C1N=C(C)C(C)S1 (configuration not stated)
inactive: [1] | [2] | [3] | [4] | [6] | [9]

CCCCCCCCCCCCN1CCOCC1
inactive: [1] | [2] | [3] | [4] | [6] | [9] | [10]

Sc1nc(S)nc(S)n1
inactive: [1] | [2] | [3] | [4] | [5] | [6] | [7] | [9] | [10]

O=C(O)c1ccc2cc(O)ccc2c1
inactive: [1] | [2] | [3] | [4] | [5] | [6] | [7] | [9] | [10] | [8]

c1ccc(CCNc2nc(-c3ccccc3)cs2)cc1
inactive: [1] | [2] | [3] | [4] | [6] | [9] | [10] | [8]

CC(=O)c1cccnc1
inactive: [1] | [2] | [3] | [4] | [6] | [9] | [10]

Cc1c(Nc2ncccc2C(=O)O)cccc1C(F)(F)F
inactive: [1]

O=C1c2ccccc2C(=O)c2c1ccc(O)c2O
inactive: [1] | [2] | [3] | [4] | [6] | [9]

O=S(=O)(O)c1cc(Cl)c(Cl)cc1Cl
inactive: [1] | [2] | [3] | [4] | [6] | [9] | [10]

CCCCCCCCCCCCSC#N
inactive: [1] | [2] | [3] | [4] | [6] | [9] | [10] | [8]

CO[C@@H]1COCC[C@@H]1N[C@@H]1CC[C@@](C(=O)N2CCc3ncc(C(F)(F)F)cc3C2)(C(C)C)C1
inactive: [1] | [2] | [3] | [4] | [6] | [9] | [10] | [8]

CC(CN=Cc1ccccc1O)N=Cc1ccccc1O (configuration not stated)
inactive: [1] | [2] | [3] | [4] | [6] | [9]

O=C(O)c1ccncc1
inactive: [1] | [2] | [3] | [4] | [5] | [6] | [7] | [9] | [10] | [8]

CCOc1cc(OCC)c(C(C)=O)cc1OCC
inactive: [1] | [2] | [3] | [4] | [5] | [6] | [7] | [9] | [10] | [8]

CCCCOc1ccc(N)cc1
inactive: [1] | [2] | [3] | [4] | [5] | [7] | [9] | [10]

C/C=C1\[C@H]2C=C(C)C[C@]1(N)c1ccc(=O)[nH]c1C2
inactive: [1] | [2] | [3] | [4] | [5] | [6] | [7] | [9]

COc1cc(C)c(Cc2cnc(N)nc2N)cc1OC
inactive: [1] | [2] | [3] | [4] | [6] | [9]

CCC1=C(C)CN(C(=O)NCCc2ccc(S(=O)(=O)NC(=O)NC3CCC(C)CC3)cc2)C1=O (configuration not stated)
inactive: [1] | [2] | [3] | [4] | [6] | [9] | [10]

OCCCO
inactive: [1] | [2] | [3] | [4] | [6] | [9] | [10] | [8]

CC(C(=O)O)c1ccc2c(c1)Cc1cccnc1O2 (configuration not stated)
inactive: [1] | [2] | [3] | [4] | [6] | [9] | [10] | [8]

N#C[C@@H]1CC(F)(F)CN1C(=O)CNC1CC2CCC(C1)N2c1ncccn1 (some centres not stated)
inactive: [1] | [2] | [3] | [4] | [5] | [6] | [7] | [9]
